Test results from PubChem BioAssay.
For part of these data: Potency and affinity values are given separately. Inconclusive results are not listed. Calls of active or inactive are those of the source. Unless noted, how the calls were made is not given here.

Tests used:
[1] = Plasmodium falciparum growth inhibition, primary screen, strain 3D7, DAPI fluorescence, 100 nL (AID 1184);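 further: parasites grown inside human red blood cells in medium with human serum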; conditions: P. falciparum 3D7 growth, 3 d, higher = more signal
[2] = biological target: Homeobox protein Hox-A13 (Mus musculus) (UniProt Q62424); experiment: inhibitors of HoxA13-DNA binding, primary screen, biochemical, fluorescence polarization, labeled oligonucleotide (AID 1185); conditions: 15 min, higher = more signal, called active from +8 up or from −8 down
Chain of Homeobox protein Hox-A13 (Mus musculus) (Q62424 whole entry, looked up): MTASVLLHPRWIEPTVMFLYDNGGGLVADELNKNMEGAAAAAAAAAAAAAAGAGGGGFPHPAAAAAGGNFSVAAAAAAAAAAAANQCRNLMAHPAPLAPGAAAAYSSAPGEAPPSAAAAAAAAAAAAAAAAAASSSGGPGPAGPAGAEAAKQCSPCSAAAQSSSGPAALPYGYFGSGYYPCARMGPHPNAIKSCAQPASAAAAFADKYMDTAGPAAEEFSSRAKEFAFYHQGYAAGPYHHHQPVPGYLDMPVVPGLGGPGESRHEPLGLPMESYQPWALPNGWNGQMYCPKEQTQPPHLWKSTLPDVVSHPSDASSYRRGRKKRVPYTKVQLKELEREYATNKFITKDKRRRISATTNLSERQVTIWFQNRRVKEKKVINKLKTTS

[3] = inhibitors of hydroxyurea-induced Chk1 phosphorylation, primary screen, imaging, HeLa, phospho-Chk1 antibody, percent positive cells (AID 1186); conditions: hydroxyurea-induced phospho-Chk1 immunofluorescence imaging, higher = more signal
[4] = inhibitors of hydroxyurea-induced Chk1 phosphorylation, primary screen, imaging, HeLa, phospho-Chk1 nuclear intensity (AID 1187); conditions: hydroxyurea-induced phospho-Chk1 immunofluorescence imaging, higher = more signal
[5] = Cryptococcus neoformans growth inhibition, dose response, Alamar Blue, cherry-picks (AID 686998;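 active means falling signal with fitted half-maximal potency no higher than twice the top valid tested dose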); conditions: 24 h; series mostly up to 35 µM
[6] = inducers of Cryptococcus neoformans cell lysis, dose response, AK release luminescence, cherry-picks (AID 687000;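 active means fitted dose curve reaches 40% lysis signal rise at or below the highest valid concentration tested for that sample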;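 further: luminescent detection of adenylate kinase leaking from lysed yeast; 0% = median neutral control signal and 100% = double that signal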); conditions: C. neoformans lysis, adenylate kinase release luminescence, 4 h, 100% = twice the neutral-control signal; series mostly up to 15 µM
[7] = HepG2 cell cytotoxicity, dose response, cytotoxicity control, cherry-picks, set 2 (AID 687002;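 active means a dose-response fit showing signal loss, with half-maximal concentration no higher than twice the top tested dose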); conditions: HepG2 viability, ATP luminescence (CellTiter-Glo), 48 h; series mostly up to 26 µM

Row | Compound | z-score [1] | z-score [2] | z-score [3] | z-score [4] | outcome [5] | outcome [6] | outcome [7]
1 | C=C(COC)C(=O)CC[C@H](OC(=O)c1cccnc1)c1cccc(OCCO)c1 | -1.66 | -3.09 (inactive) | -0.458 (inactive) | -0.203 (inactive) | – | – | –
2 | C=CCNC(=O)[C@H]1[C@@H]2C(=O)O[C@@H](c3ccccc3)[C@@H](c3ccccc3)N2[C@@H](c2ccccc2OCCO)[C@]12C(=O)N(C(=O)OCCOC)c1ccc(C#CCCO)cc12 | -2.16 | -1.2 (inactive) | 0.051 (inactive) | -0.0745 (inactive) | – | – | –
3 | C#CCOc1ccc(C[C@H]2C(=O)O[C@H](Cc3ccccc3)[C@H](/C=C/C3CC3)N2CC#C)cc1 | -1.13 | -0.167 (inactive) | -0.54 (inactive) | -0.582 (inactive) | – | – | –
4 | CC(C)(C)OC(=O)CC[C@@]12N=C(c3ccc(OCCCO)cc3)O[C@@H]1c1ccccc1N(Cc1ccccc1)C2=O | -2.19 | -1.44 (inactive) | -0.501 (inactive) | -0.284 (inactive) | – | – | –
5 | CC(C)C[C@@H]1NC(=O)[C@H]2C[C@@H](C(=O)NCCCC[N+](C)(C)C)[C@@H](c3cccc(OCCO)c3)N2C1=O | 1 | -2.24 (inactive) | 0.656 (inactive) | 0.824 (inactive) | – | – | –
6 | NCCCCCNC(=O)[C@H]1C[C@H]2C(=O)NCC(=O)N2[C@H]1c1ccc(O)cc1 | -0.223 | -0.587 (inactive) | 0.637 (inactive) | 0.791 (inactive) | – | – | –
7 | O=C(NCC(F)(F)F)[C@@H]1c2ccccc2C(=O)N(C2Cc3ccccc3C2)[C@H]1c1ccc(CO)cc1 | 0.824 | -1.6 (inactive) | -0.606 (inactive) | -0.842 (inactive) | – | – | –
8 | C=CCC1(CC=C)C[C@H]2CO[C@H](c3ccc(OC)cc3)N2C1=O | -0.682 | -0.41 (inactive) | -0.063 (inactive) | 0.989 (inactive) | – | – | –
9 | [N-]=[N+]=NCc1ccccc1C[C@@]1(C(=O)NCc2ccccc2)N=C(c2ccc(OCCCO)cc2)O[C@@H]1c1ccccc1 | -2.15 | 0.77 (inactive) | -1.01 (inactive) | -1.39 (inactive) | – | – | –
10 | CCCCCN1CC=CC23O[C@@H]4/C=C\CCC(C)OC(=O)C4[C@H]2C(=O)N(CCCO)[C@@H]3C1=O (stereo partly specified) | -0.186 | -3.86 (inactive) | -0.183 (inactive) | 0.0885 (inactive) | – | – | –
11 | [N-]=[N+]=NCc1ccccc1C[C@@]1(C(=O)O)N=C(c2ccc(OCCCO)cc2)O[C@@H]1c1ccccc1 | -0.455 | -5.05 (inactive) | 0.0912 (inactive) | 0.429 (inactive) | – | – | –
12 | C=CCN1C(=O)[C@@]2(O[C@@H](CCO)[C@H]([Si](C)(C)c3ccc(OC)cc3)[C@H]2C)c2cc(N(C=O)c3ccccc3)ccc21 | -2.56 | -3.62 (inactive) | -1.21 (inactive) | -0.407 (inactive) | – | – | –
13 | COc1ccc(C(=O)Nc2cccc(CN3C(=O)[C@@]4(O[C@@H](CCO)[C@H]([Si](C)(C)c5ccc(OC)cc5)[C@H]4C)c4ccccc43)c2)cc1 | -2.7 | -2.09 (inactive) | -1.08 (inactive) | -0.215 (inactive) | – | – | –
14 | CC(C)CCC[C@@H](C)[C@H]1CC[C@@]2(C)C3=C(CC[C@]12C)[C@@]1(C)CC[C@H](OC(=O)CCl)C(C)(C)C1CC3 (stereo partly specified) | -0.0992 | -0.128 (inactive) | -0.199 (inactive) | -0.281 (inactive) | – | – | –
15 | CC(C)[Si](C#C[Si](C(C)C)(C(C)C)C(C)C)(O[C@H](C)c1cn([C@H](C)c2ccccc2)nn1)C(C)C | -0.628 | -0.0303 (inactive) | -0.0899 (inactive) | 0.346 (inactive) | – | – | –
16 | O=C(O)[C@H]1C[C@H]2C(=O)N[C@@H](Cc3ccccc3)C(=O)N2[C@H]1c1ccc(O)cc1 | -0.453 | -2.68 (inactive) | -0.119 (inactive) | -0.18 (inactive) | – | – | –
17 | C=C(CCCC)/C(=C/C[C@@H](OC(=O)c1ccncc1)c1ccc(OCCO)cc1)c1cnc2ccccc2c1 | -2.84 | -2.35 (inactive) | -0.191 (inactive) | -0.181 (inactive) | – | – | –
18 | COCCOC(=O)N1C(=O)[C@@]2(c3cc(C#CCNC(N)=O)ccc31)[C@H](C(=O)NC[C@H](O)c1ccccc1)[C@H]1C(=O)O[C@H](c3ccccc3)[C@H](c3ccccc3)N1[C@@H]2c1ccc(O)cc1 | 0.418 | -2.4 (inactive) | -0.134 (inactive) | -0.595 (inactive) | – | – | –
19 | CC(CO)N1C(=O)[C@@H]2C3C(=O)OCCC/C=C\[C@H]3OC23C=CCN(Cc2ccccc2)C(=O)[C@@H]13 (stereo partly specified) | -0.518 | -5.46 (inactive) | -0.6 (inactive) | -0.674 (inactive) | – | – | –
20 | O=C(N1CCCCC1)[C@@]1(Cc2ccccc2)N=C(c2ccc(OCCCO)cc2)O[C@H]1c1ccccc1 | -2.18 | -3.68 (inactive) | -1.29 (inactive) | -1.55 (inactive) | – | – | –
21 | Cc1ccc(N2C(=O)c3ccccc3[C@](C)(C(=O)NC3CC3)[C@@H]2c2ccc(CO)cc2)nc1 | 0.202 | -1.18 (inactive) | -0.0797 (inactive) | 0.24 (inactive) | – | – | –
22 | Cc1ccc(S[C@]2(C(=O)NCCN3CCOCC3)CC(=O)N(Cc3cc(C(F)(F)F)cc(C(F)(F)F)c3)[C@@H]2c2ccc(CO)cc2)cc1 | -0.578 | -1.78 (inactive) | -0.999 (inactive) | -2.03 (inactive) | – | – | –

Row | Compound | z-score [1] | z-score [2] | z-score [3] | z-score [4] | outcome [5] | outcome [6] | outcome [7]
23 | C=C(COC)/C(=C/C[C@H](OC(C)=O)c1cccc(OCCO)c1)c1cc(C(=O)OC)ccc1OC | -2.67 | -2.39 (inactive) | -0.283 (inactive) | -0.727 (inactive) | – | – | –
24 | Cc1ccc(N2C(=O)c3ccccc3[C@](C)(C(=O)NCC(F)(F)F)[C@@H]2c2ccc(CO)cc2)nc1 | -1.36 | -1.16 (inactive) | -0.326 (inactive) | -0.277 (inactive) | – | – | –
25 | CC(C)(C)OC(=O)CC[C@@]12N=C(c3ccc(OCCCO)cc3)O[C@@H]1c1ccccc1CN(Cc1ccccc1)C2=O | -2.3 | -1.33 (inactive) | -0.543 (inactive) | 0.0228 (inactive) | – | – | –
26 | CCN(CC)c1ccc(N2CC=CC34O[C@@H]5C=CCOC(=O)[C@@H]5[C@H]3C(=O)N(C(CO)C(C)C)[C@@H]4C2=O)cc1 (stereo partly specified) | -0.45 | -3.03 (inactive) | -0.623 (inactive) | 0.286 (inactive) | – | – | –
27 | C=C(COC)C(=O)CC[C@H](OC(=O)c1ccccc1-c1ccccc1C(=O)O)c1ccccc1OCCO | -1.11 | -3.93 (inactive) | 0.269 (inactive) | -0.228 (inactive) | – | – | –
28 | C=CCC(OC(C)=O)[C@@H]1[C@@H](N(Cc2cccc3ccccc23)C(=O)c2cccc3ccccc23)c2cc(OCCCO)ccc2N1C(=O)Cc1ccc(OC)cc1 (stereo partly specified) | -2.48 | -1.57 (inactive) | -0.0578 (inactive) | 0.507 (inactive) | – | – | –
29 | CCCCC(=C=CC[C@@H](O)c1ccc(OCCO)cc1)C[C@@H](O)c1cc(Cl)cc(Cl)c1O | -2.87 | -3.4 (inactive) | -0.806 (inactive) | -0.578 (inactive) | – | – | –
30 | COC(=O)c1c2oc(c1C(=O)OC)C(=O)N[C@@H](C(C)C)Cn1nncc1C1(CCCCC1)NC(=O)N[C@H](CO)CC2 | 0.0974 | -1.72 (inactive) | -0.259 (inactive) | 0.158 (inactive) | – | – | –
31 | O=C1O[C@H](c2ccccc2)[C@H](c2ccccc2)N2[C@H]1[C@@H](C(=O)Nc1nc3ccccc3s1)[C@]1(C(=O)Nc3ccc(C#CCCO)cc31)[C@H]2c1ccccc1OCCO | -2.23 | 2.73 (inactive) | 0.288 (inactive) | 0.492 (inactive) | – | – | –
32 | C=CCNC(=O)[C@@H]1[C@H]2C(=O)O[C@H](c3ccccc3)[C@H](c3ccccc3)N2[C@H](c2ccc(O)cc2)[C@@]12C(=O)N(C(=O)OCCOC)c1ccc(C#Cc3ccc(OC)cc3)cc12 | -1.08 | -0.182 (inactive) | 0.148 (inactive) | 0.446 (inactive) | – | – | –
33 | COc1ccc([Si](C)(C)[C@@H]2[C@@H](CCn3cc(CCO)nn3)O[C@]3(C(=O)N(Cc4ccc(N5C(=O)c6cccc7cccc5c67)cc4)c4ccccc43)[C@H]2C)cc1 | -2.41 | -1.56 (inactive) | -1.02 (inactive) | -0.956 (inactive) | – | – | –
34 | NC(=O)N1C(=O)C2C(C1=O)C1C=C(c3ccc(CO)cc3)C2C(C2CC2)N1Cc1cc2c(cc1Br)OCO2 (stereo unspecified) | -2.14 | -3.21 (inactive) | -0.136 (inactive) | -0.279 (inactive) | – | – | –
35 | C=C(C1=CCN(S(=O)(=O)c2ccc(C)cc2)C1)[C@@H](OC(C)=O)[C@@H]1CCCN1S(=O)(=O)c1ccccc1[N+](=O)[O-] | -2.68 | -3.62 (inactive) | -0.353 (inactive) | 0.0039 (inactive) | – | – | –
36 | C=CCC(OC(C)=O)[C@@H]1[C@@H](N(Cc2cc3ccccc3o2)C(=O)c2ccc(-c3ccccc3)cc2)c2cc(OCCCO)ccc2N1C(=O)c1ccc(-c2ccccc2)cc1 (stereo partly specified) | -1.63 | -0.639 (inactive) | -0.604 (inactive) | -0.195 (inactive) | – | – | –
37 | CC(C)C(CO)N1C(=O)[C@@H]2[C@H]3C(=O)OCC=C[C@H]3OC23C=CCN(Cc2ccccc2)C(=O)[C@@H]13 (stereo partly specified) | -0.383 | -2.93 (inactive) | -0.228 (inactive) | -0.647 (inactive) | – | – | –
38 | CN(C)CCCC[C@@H]1NC(=O)[C@@H]2C[C@H](C(=O)NCCCCCNC(=O)CS)[C@H](c3cccc(OCCO)c3)N2C1=O | -1.46 | -1.12 (inactive) | 0.27 (inactive) | 0.302 (inactive) | – | – | –
39 | O=C1O[C@H](c2ccccc2)[C@H](c2ccccc2)N2[C@H]1[C@@H](C(=O)NC[C@H](O)c1ccccc1)[C@]1(C(=O)Nc3ccc(C#CC4(O)CCCCCC4)cc31)[C@H]2c1ccc(O)cc1 | 0.097 | -1.84 (inactive) | 0.104 (inactive) | 0.572 (inactive) | – | – | –
40 | C=C(C(=O)CC[C@@H](OC(C)=O)c1ccccc1OCCO)C(C)C | -1.59 | -1.92 (inactive) | -0.345 (inactive) | -0.171 (inactive) | – | – | –
41 | CCCCCCC#C[Si](O[C@H](c1ccccc1)c1cn(Cc2ccccc2)nn1)(C(C)C)C(C)C | -0.934 | 1.18 (inactive) | -0.766 (inactive) | -0.601 (inactive) | – | – | –
42 | C#CCN1C(C(=O)OCC)OC[C@H]1c1ccccc1 (stereo partly specified) | -1.53 | 0.387 (inactive) | -0.285 (inactive) | 0.0032 (inactive) | – | – | –
43 | COc1cc(C(=O)Oc2ccccc2N)cc(OC)c1OC | – | – | – | – | inactive | inactive | inactive
